An excerpt weighted towards active compounds, which were near 0.56% of everything screened.
Tb PFK block: T. brucei PFK enzyme inhibition. O15648. T. brucei PFK, ADP-Glo luminescence. Potency, µM (titrated, usually from 57.5 µM), for inactives: at the top dose activity, negative = inhibition, actives largely listed as inhibitors. actives 0.17% (n = 330,000). AID 485367;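 further: potency means the concentration at half of the fitted maximal effect; 0% = uninhibited 1x PFK enzyme wells and -100% = no-enzyme wells; nearly all actives have a fitted effect of over 60% in size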
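1.25 nM PFK with 0.5 mM F6P and 0.1 mM ATP in 0.1 M TEA pH 8.0, 5 mM MgCl2, incubated 45 min at room temperature; ADP measured by ADP-Glo luminescence; compounds titrated up to 57 uM.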
CBFb-RUNX1 inh: CBF-beta/RUNX1 interaction disruption | AlphaScreen CBFb-His/RUNX1-biotin binding, biochemical | Potency, µM (highest dose often 59.8 µM), inactives show top-dose activity, negative = inhibition, most hits filed as inhibitors | 230,000 tested, under 10 active; further: % of control where 0% means no effect
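Room-temperature protein-protein interaction test with 30 nM each of His-tagged CBF-beta and biotinylated RUNX1, 15 min with compound, then 90 min with nickel plus streptavidin beads. Signal read in AlphaScreen mode.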
GALK inhibitor: inhibitors of human galactokinase. P51570. Purified GALK, Kinase-Glo residual ATP luminescence. Potency, µM (titrated, usually from 57.5 µM), without a hit: at the top dose activity change, negative = inhibition, most hits filed as inhibitors. actives 0.007% (n = 270,000). AID 1868; further: potency means the concentration at half of the fitted maximal effect; on the % scale 0 is the no-effect control and ±100 the full control effect
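The enzyme phosphorylates galactose (100 uM) using ATP (35 uM); inhibition is detected as higher residual ATP, quantified by bioluminescence after 1 h reaction at room temperature, pH 8.0.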
KinaseGlo FLuc: blocks Kinase-Glo luciferase, a counter-screen artifact | Kinase-Glo luciferase, ATP luminescence, 8 min | Potency, µM (series often up to 38.3 µM), for the others: at the highest dose activity change, negative = inhibition, most hits filed as inhibitors | actives 0.28% (n = 200,000) | AID 1379; further: potency means the concentration at half of the fitted maximal effect; on the % scale 0 is the no-effect control and ±100 the full control effect; nearly all actives have a fitted effect of over 60% in size
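Recombinant Kinase-Glo luciferase, 10 uM ATP (linear range), luciferin; imidazole pH 7.2 / KCl / MgCl2 / Tween / BSA buffer; 8 min RT; luminescence.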
PKM2 act: activators of human pyruvate kinase M2; purified PKM2, Kinase-Glo ATP luminescence, activation; response scale: 0% is enzyme alone, no compound; Potency, µM (series often up to 57.5 µM), for the others: at the highest dose activation, hits mostly activators; actives 0.34% (n = 260,000); AID 1631; further: potency means the concentration at half of the fitted maximal effect; on the % scale 0 is the no-effect control and ±100 the full control effect; nearly all actives have a fitted effect of over 55% in size
Target sequence (P14618 whole entry, looked up): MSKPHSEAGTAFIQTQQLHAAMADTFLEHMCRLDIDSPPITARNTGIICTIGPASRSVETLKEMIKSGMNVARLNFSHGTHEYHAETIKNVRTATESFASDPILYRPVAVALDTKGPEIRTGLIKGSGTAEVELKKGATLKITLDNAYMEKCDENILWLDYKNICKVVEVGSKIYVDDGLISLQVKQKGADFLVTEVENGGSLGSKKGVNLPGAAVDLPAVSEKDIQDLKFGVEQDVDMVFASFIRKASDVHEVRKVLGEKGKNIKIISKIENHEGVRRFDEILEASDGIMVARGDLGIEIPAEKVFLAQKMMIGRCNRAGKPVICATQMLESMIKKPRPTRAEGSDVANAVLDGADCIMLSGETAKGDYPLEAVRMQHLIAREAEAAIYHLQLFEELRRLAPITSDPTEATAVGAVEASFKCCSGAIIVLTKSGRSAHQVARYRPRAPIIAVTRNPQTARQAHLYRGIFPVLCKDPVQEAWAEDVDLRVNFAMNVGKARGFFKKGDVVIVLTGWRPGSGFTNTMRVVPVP
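ATP formation by purified human PK-M2, quantified via coupled luciferase luminescence after 1 h at room temperature with 0.1 mM ADP and 0.5 mM PEP final.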
An asterisk follows results filed as active; ? = inconclusive; . = no result given; [ ] = another dose, or the depositor's remark. The call rests on the fitted dose curve; in most records, active means well fitted curve in the direction sought with a large enough effect; inconclusive means small, poorly fitted or top-dose-only effect, or another doubt; inactive means no such curve, though single readings can be large; an effect the other way counts as inactive or inconclusive.

SMILES	Tb PFK block	CBFb-RUNX1 inh	GALK inhibitor	KinaseGlo FLuc	PKM2 act
CC[C@H](C)[C@H](NC(=O)CNC(=O)[C@@H](NC(=O)[C@@H](NC(=O)[C@H](Cc1ccc(O)cc1)NC(=O)[C@H](CC(C)C)NC(=O)[C@H](C)NC(=O)[C@H](CCC(N)=O)NC(=O)CNC(=O)[C@@H]1CCCN1C(=O)CNC(=O)[C@H](Cc1ccccc1)NC(=O)[C@H](Cc1cnc[nH]1)NC(=O)[C@@H](NC(=O)CNC(=O)[C@H](CCCNC(=N)N)NC(=O)[C@H](CCCNC(=N)N)NC(=O)[C@@H](NC(=O)[C@H](CC(N)=O)NC(=O)[C@@H](N)CS)[C@@H](C)O)[C@@H](C)CC)[C@@H](C)O)[C@@H](C)O)C(=O)O	.	4%	.	.	.
CN(C)CC(O)Cn1c2ccc(Br)cc2c2cc(Br)ccc21 (stereo not given)	.	13%	.	.	.
COc1ccccc1C1=Nn2c(nnc2-c2cccc(OC)c2OC)SC1	.	8%	.	.	.
O=[N+]([O-])c1cccc(S(=O)(=O)c2ccc(NCCO)c([N+](=O)[O-])c2)c1	-2%	-11%	3%	1%	16µM*
O=C(CSc1nc2c(c(=O)[nH]1)CN(Cc1ccc(F)cc1)CC2)Nc1ccc(F)cc1	-1%	8%	0%	1%	16µM*
CCCOc1ccc(OCCn2nc(C(=O)O)c3ccccc3c2=O)cc1	-2%	-5%	1%	-1%	32µM*
COc1cccc(/C=N/Nc2nccnc2Cl)c1O	-21%	?	14%	11µM*	-64%
COc1cccc(NC(=O)CN(C)CC(=O)Nc2ccc(Cl)cc2[N+](=O)[O-])c1	-3%	?	0%	1%	3.2µM*
CCc1ccc(S(=O)(=O)c2nnn3c2nc(NCCNC(C)=O)c2ccccc23)cc1	-7%	2%	5%	1%	11µM*
COc1ccc(-c2nc3c(c4c2C[C@H](c2ccccc2)OC4)CN(C(=O)Cc2cccs2)CC3)c(C)c1	.	-2%[13.1 µM]	.	-2%[7.66 µM]	-6%[11.5 µM]
COc1ccc(CNC(=O)C(c2ccc(C)o2)N(Cc2cccs2)C(=O)Cc2cccs2)cc1 (stereo not given)	-1%	0%	-2%	-1%	10µM*
CCn1cc(C(=O)NCC(=O)OC)c2cc(OC)c(OC)cc2c1=O	-4%	-2%	2%	-2%	-3%
CC[C@H](C)[C@H](NC(=O)[C@H](C)NC(=O)[C@H](CC(=O)O)NC(=O)[C@H](CO)NC(=O)[C@@H](N)Cc1cnc[nH]1)C(=O)N[C@@H](Cc1ccccc1)C(=O)N[C@H](C(=O)N[C@@H](CCC(N)=O)C(=O)N[C@@H](CCC(N)=O)C(=O)N[C@@H](Cc1ccc(O)cc1)C(=O)N[C@@H](CO)C(=O)N[C@@H](CCCCN)C(=O)N[C@@H](CC(C)C)C(=O)N[C@@H](CC(C)C)C(=O)N[C@@H](C)C(=O)N[C@@H](CCCCN)C(=O)N[C@@H](CC(C)C)C(=O)N[C@@H](C)C(=O)N[C@@H](CC(C)C)C(=O)N[C@@H](CCC(N)=O)C(=O)N[C@@H](CCCCN)C(=O)N[C@@H](Cc1ccc(O)cc1)C(=O)N[C@@H](CC(C)C)C(=O)N[C@@H](C)C(=O)N[C@@H](CO)C(=O)N[C@H](C(=O)N[C@@H](CC(C)C)C(=O)NCC(=O)N[C@@H](CO)C(=O)N[C@@H](CCCNC(=N)N)C(=O)N[C@H](C(=O)N[C@@H](CO)C(=O)N1CCC[C@H]1C(=O)N1CCC[C@H]1C(=O)N1CCC[C@H]1C(N)=O)[C@@H](C)O)[C@@H](C)CC)[C@@H](C)O	.	23%	.	.	.
CC(=O)N1CCc2ccc(S(=O)(=O)Nc3ccccc3Cl)cc21	-1%	3%	1%	1%	13µM*
CCOC(=O)Nc1sc2c(c1C(=O)OCC)CCC2	1%	9%	-2%	1%	-7%
Cn1cnnc1Sc1cc(N2CCN(S(=O)(=O)c3ccccc3)CC2)ccc1[N+](=O)[O-]	2%	-12%	.	-1%	0.22µM*
O=C(NCCN1CCCC1)c1ccc(-n2c(=O)c(=O)[nH]c3ccccc32)cc1	.	.	.	-3%	.
CCCOc1ccc(/C=N/Nc2ccccc2[N+](=O)[O-])c(O)c1	-3%	-3%	6%	8.9µM*	-15%
COc1cccc(Cn2ncc3c4sc(Br)cc4n(C)c3c2=O)c1	2%	.	.	.	.
CC(C)N(CCNC(=O)c1ccc(Cc2nc3ccccc3[nH]2)cc1)C(C)C	.	.	.	-2%	.
CCOC(=O)c1c(NS(=O)(=O)c2cccc(OC)c2)sc2c1CCC2	27%	-4%	-3%	0%	16µM*
O=C(/C=C/c1ccc2c(c1)OCO2)c1cccs1	.	-8%[21.7 µM]	.	8.9µM*	.
Cc1ccccc1OCc1nc2ccccc2c(=O)n1N	3%	3%	-2%	-4%	1%
O=c1c(Cl)c(NCCO)cnn1-c1cccc(Cl)c1	2%	-2%	1%	3%	-10%
COc1ccc2nc(/N=C/c3c(C)[nH]n(-c4ccc(C)cc4)c3=O)sc2c1	0%	-17%	-2%	10µM*	-69%
SMILES	Tb PFK block	CBFb-RUNX1 inh	GALK inhibitor	KinaseGlo FLuc	PKM2 act
c1ccc(-c2nc3ccccc3o2)nc1	-1%	5%	-1%	-21%	-16%
Cc1sc(C(C2C(=O)CC(C)(C)CC2=O)C2C(=O)CC(C)(C)CC2=O)cc1[N+](=O)[O-]	-2%	5%	-2%	-2%	18µM*
COc1ccccc1N1CCN(C(=O)CSc2nc(C)c(Cc3ccccc3)c(=O)[nH]2)CC1	0%	-7%	-3%	3%	13µM*
COC(=O)C(C)CCCC(C)CCCC(C)CCCC(C)C (stereo not given)	.	23%	.	.	.
N/C(=N\OC(=O)c1ccc(F)cc1)c1nonc1N	-7%	4%	5%	11µM*	-56%
CCn1cc(C(=O)NCc2ccc(C)o2)c2cc(OC)c(OC)cc2c1=O	-1%	-2%	1%	-2%	14µM*
Cc1ccc(-c2nc3ncccn3c2Nc2ccccc2C)o1	-10%	1%	-1%	2%	11µM*
COc1ccc2nc(C)cc(SCC(=O)N/N=C/c3cccc4ccccc34)c2c1	-3%	9%	1%	3%	-3%
COc1cccc2oc(-c3ccccc3)cc(=O)c12	.	0%	.	16µM*	.
Cc1ccc(S(=O)(=O)N2CCC(n3nnc4cc(C)ccc43)CC2)cc1	-2%	-3%	0%	3%	0%
O=C(NCCO)Nc1ccc2nc(-c3ccco3)c(-c3ccco3)nc2c1	1.9µM*	2%	2%	-9%	14%
Cc1ccc(C(=O)/C=C/Nc2ccccc2C(N)=O)cc1	-6%	0%	1%	11µM*	-19%
Cc1ccc(/C=C/C2=Cc3c(sc(NC(=O)CSc4n[nH]c(N)n4)c3C#N)C(C)(C)C2)o1	?	-14%	-3%	-6%	4.5µM*
Oc1ccc(/C=N/Nc2nccnc2Cl)c(O)c1	-20%	2%	6%	3.5µM*	-47%
CCOc1ccc(NC(=O)Nc2ccccc2SC)cc1	-9%	10%	5%	11µM*	-27%
COc1ccc(-c2nc(-c3ccccn3)no2)cc1	?	?	24%	0.89µM*	-84%
CC(C)Cc1nc(N2CCN(C(=O)c3ccco3)CC2)c(C#N)c2c1CCC2	0%	-2%	1%	-8%	22µM*
CCCCCCCC/C=C/CCCCCCCC(=O)NCCOP(=O)(O)O	.	-19%	.	.	.
COc1ccc(CNC(=O)N2CCN(S(=O)(=O)c3ccccc3)CC2)cc1	-2%	.	-2%	.	.
O=C(/C=C/C#Cc1cccc(NS(=O)(=O)c2ccccc2)c1)NO	.	4%	.	.	.
COc1ccc(C2Nc3ccccc3C(=O)N2Cc2ccco2)cc1COc1ccc(F)cc1 (stereo not given)	-4%	-4%	0%	2%	14µM*
Cn1c2cc(Br)sc2c2cnn(Cc3ccc(F)cc3)c(=O)c21	-2%	.	.	.	.
